± gives the standard deviation of the averaged measurements.
Tested on: E. coli BW25113 marRABp lux reporter
Assay: promoter activity interaction Z-score (Lux/OD deviation from empty-vector control); higher = stronger promoter induction by the compound
Procedure: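 E. coli BW25113 (wild type or ΔmarA/ΔsoxS/Δrob) carrying pTU175 luxCDABE promoter reporters was grown in LB in 384-well plates at 37°C with each of 94 compounds at 4 two-fold concentrations, in biological duplicates. Luminescence and OD600 were read every 30 min for 12 h and integrated as AUC over 8 h (0-8 h WT, 1-9 h mutants). Lux AUC was divided by OD AUC; the interaction score is the residual of a Huber robust fit of each promoter against the empty-vector control, then Z-transformed per promoter.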

CC1(C)S[C@@H]2[C@H](/N=C/N3CCCCCC3)C(=O)N2[C@H]1C(=O)O [Mecillinam]
promoter activity interaction Z-score (0.0081 µg/ml, genetic background: wild type): 0.0167 ± 0.096
promoter activity interaction Z-score (0.0081 µg/ml, genetic background: ΔmarA): -0.0228 ± 0.035
promoter activity interaction Z-score (0.0081 µg/ml, genetic background: Δrob): 0.0796 ± 0.13
promoter activity interaction Z-score (0.0081 µg/ml, genetic background: ΔsoxS): -0.119 ± 0.16
promoter activity interaction Z-score (0.016 µg/ml, genetic background: wild type): -0.158 ± 0.16
promoter activity interaction Z-score (0.016 µg/ml, genetic background: ΔmarA): -0.0902 ± 0.12
promoter activity interaction Z-score (0.016 µg/ml, genetic background: Δrob): 0.334 ± 0.2
promoter activity interaction Z-score (0.016 µg/ml, genetic background: ΔsoxS): -0.0159 ± 0.17
promoter activity interaction Z-score (0.033 µg/ml, genetic background: wild type): 0.203 ± 0.034
promoter activity interaction Z-score (0.033 µg/ml, genetic background: ΔmarA): 0.119
promoter activity interaction Z-score (0.033 µg/ml, genetic background: Δrob): 1.33
promoter activity interaction Z-score (0.033 µg/ml, genetic background: ΔsoxS): 0.151 ± 0.51

c1ccc2[nH]ccc2c1 [Indole]
promoter activity interaction Z-score (14.6 µg/ml, genetic background: wild type): 0.304 ± 0.29
promoter activity interaction Z-score (14.6 µg/ml, genetic background: ΔmarA): 0.3765 ± 0.00083
promoter activity interaction Z-score (14.6 µg/ml, genetic background: Δrob): 0.103 ± 0.22
promoter activity interaction Z-score (14.6 µg/ml, genetic background: ΔsoxS): 0.259 ± 0.025
promoter activity interaction Z-score (29.3 µg/ml, genetic background: wild type): 0.16 ± 0.016
promoter activity interaction Z-score (29.3 µg/ml, genetic background: ΔmarA): 0.41 ± 0.022
promoter activity interaction Z-score (29.3 µg/ml, genetic background: Δrob): 0.118 ± 0.27
promoter activity interaction Z-score (29.3 µg/ml, genetic background: ΔsoxS): 0.258 ± 0.2
promoter activity interaction Z-score (58.6 µg/ml, genetic background: wild type): 0.085 ± 0.049
promoter activity interaction Z-score (58.6 µg/ml, genetic background: ΔmarA): -0.158 ± 0.041
promoter activity interaction Z-score (58.6 µg/ml, genetic background: Δrob): -0.0769 ± 0.035
promoter activity interaction Z-score (58.6 µg/ml, genetic background: ΔsoxS): -0.0326 ± 0.017
promoter activity interaction Z-score (117.2 µg/ml, genetic background: wild type): 0.965 ± 0.34
promoter activity interaction Z-score (117.2 µg/ml, genetic background: ΔmarA): 0.558 ± 0.15
promoter activity interaction Z-score (117.2 µg/ml, genetic background: Δrob): 0.0948 ± 0.28
promoter activity interaction Z-score (117.2 µg/ml, genetic background: ΔsoxS): 0.629 ± 0.47

CCN(CC)CCOC(=O)c1ccc(N)cc1 [Procaine]
promoter activity interaction Z-score (1329.2 µg/ml, genetic background: wild type): 0.474 ± 0.19
promoter activity interaction Z-score (1329.2 µg/ml, genetic background: ΔmarA): 1.13 ± 0.098
promoter activity interaction Z-score (1329.2 µg/ml, genetic background: Δrob): -0.044 ± 0.24
promoter activity interaction Z-score (1329.2 µg/ml, genetic background: ΔsoxS): 0.558 ± 0.086
promoter activity interaction Z-score (2658.5 µg/ml, genetic background: wild type): 0.562 ± 0.12
promoter activity interaction Z-score (2658.5 µg/ml, genetic background: ΔmarA): 1.42 ± 0.24
promoter activity interaction Z-score (2658.5 µg/ml, genetic background: Δrob): -0.0229 ± 0.4
promoter activity interaction Z-score (2658.5 µg/ml, genetic background: ΔsoxS): 0.555 ± 0.11
promoter activity interaction Z-score (5317 µg/ml, genetic background: wild type): 0.94 ± 0.094
promoter activity interaction Z-score (5317 µg/ml, genetic background: ΔmarA): 2.128 ± 0.015
promoter activity interaction Z-score (5317 µg/ml, genetic background: Δrob): 0.0444 ± 0.17
promoter activity interaction Z-score (5317 µg/ml, genetic background: ΔsoxS): 0.444 ± 0.23
promoter activity interaction Z-score (10634 µg/ml, genetic background: wild type): 1.63 ± 0.15
promoter activity interaction Z-score (10634 µg/ml, genetic background: ΔmarA): 2.15 ± 0.55
promoter activity interaction Z-score (10634 µg/ml, genetic background: ΔsoxS): 2.04 ± 0.25

Source: the supplement of paper PMC12282887
